High-throughput results: PubChem BioAssay, National Center for Advancing Translational Sciences (NCATS)
Rows were chosen to be rich in hits. Some 19% of all compounds tested hit in one or more screens of this group.
DT40 TDP1 CPT = DT40-hTDP1 cell growth loss with CPT; chicken DT40 Tdp1-/-;hTDP1 cells + 20 nM CPT, ATP luminescence, 48 h; Potency, µM (highest dose often 46.2 µM), hits mostly inhibitors; 420,000 tested, 12% active; note: nearly all actives have a fitted effect of over 55% in size
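Chicken DT40 Tdp1-/- cells stably complemented with human TDP1 were seeded at 400 cells/well in medium containing 20 nM camptothecin, exposed to pin-transferred compounds, and grown at 37 °C for at least 48 hr. Viability was read as ATP luminescence.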
DT40 TDP1 no CPT = qHTS for Inhibitors of human tyrosyl-DNA phosphodiesterase 1 (TDP1): qHTS in cells in absence of CPT | 420,000 tested, 15% active | AID 686978, 2013 | DT40 Tdp1-/- hTDP1 cells, no CPT, ATP luminescence, 48 h | Potency, µM (series often up to 46.2 µM), usual class: inhibitors; note: nearly all actives have a fitted effect of over 55% in size
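Cells were dispensed at 400 per well, compounds added by pin tool, plates incubated ≥48 hr at 37 °C, then CellTiter-Glo added for 30 min at room temperature before luminescence reading. Line: DT40 Tdp1-/- complemented with hTDP1; camptothecin omitted.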
uPA surface inh = inhibitors of cell surface uPA generation. cell surface uPA generation assay, qHTS. Potency, µM (top dose mostly 38.3 µM), hits mostly inhibitors. 330,000 tested, 0.31% active; active = well fitted inhibition curve with a large enough effect; inconclusive = small, poorly fitted or top-dose-only effect; inactive = no such curve, though single readings can be large or run the other way; tested in mouse RAW 264.7 cells; note: nearly all actives have a fitted effect of over 55% in size
HT1080NT lethal = kills 2HG-producing HT-1080-NT fibrosarcoma cells; HT-1080-NT fibrosarcoma viability, CellTiter-Glo ATP luminescence, 48 h; Potency, µM (titrated, usually from 46.1 µM), actives largely listed as cytotoxic; 360,000 tested, 1.6% active;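 note: NT is the 2HG producing partner of a matched IDH1 knockdown line; nearly all actives have a fitted effect of over 55% in size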
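HT-1080-NT fibrosarcoma cells (2HG-overproducing), 750 cells/well in RPMI with 5% FBS, dosed after 2 h and incubated 48 h at 37C. CellTiter-Glo luminescence normalized to DMSO and no-cell wells; concentration-response curves fitted and classed.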
HT1080 IDH1KD tx = kills HT-1080 cells with IDH1 knockdown | HT-1080 IDH1 knockdown viability, ATP luminescence, 48 h | Potency, µM (highest dose often 46.1 µM), actives largely listed as cytotoxic | 360,000 tested, 2% active | AID 686971
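Using the IDH1-knockdown HT-1080 line run in the same batch and compound series as the NT line, viability after 48 h at 37 °C was determined by CellTiter-Glo luminescence and expressed as % activity.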
IL-1B inflam inh = blocks inflammasome-driven IL-1 beta release. THP-1 LPS/ATP IL-1B secretion, AlphaLISA, 16 h; stronger effect = lower value. activity change, % at 57.5 µM. 360,000 tested, 4.7% active. AID 743279; in the data active = activity change below about -50%; inconclusive = mostly about -30% to -49%
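THP-1 cells pretreated 1 hr with compounds (up to 57.5 uM final), then stimulated with LPS (250 ng/mL final) plus ATP (1.25 mM final); secreted IL-1B measured by AlphaLISA after 16 hr, decreased signal indicating inhibition.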
Numbers stand for hits; i = inactive; ? = inconclusive; nt = no result given; ! = a repeat was not active; [ ] = another dose, or the depositor's remark. Unless noted, calls come from the whole dose curve; as a rule, active = well fitted curve in the direction sought with a large enough effect; inconclusive = small, poorly fitted or top-dose-only effect, or another doubt; inactive = no such curve, though single readings can be large; an effect the other way counts as inactive or inconclusive.

SMILES | DT40 TDP1 CPT | DT40 TDP1 no CPT | uPA surface inh | HT1080NT lethal | HT1080 IDH1KD tx | IL-1B inflam inh
OCc1nc2ccccc2n1Cc1c(F)cccc1Cl | ? | 15µM! | i | i | i | i
C[C@@H]1CCCCCCCCC(=O)OCCN[C@H](C)CCCCCCCCC(=O)OCCN[C@H](C)CCCCCCCCC(=O)OCCN1 | 13µM | 20.6µM | i | i | i | -58.6
O=C(Nc1ccccc1)N1CCCC2(CCN(S(=O)(=O)c3ccccc3)CC2)C1 | i | i | nt | nt | nt | nt
Cc1nc2cnc(N(C)C)nc2n(C2CC2)c1=O | i | i | nt | nt | nt | nt
CC(C)CCn1nnnc1CN1CCN(C(=O)c2ccco2)CC1 | i | ? | i | i | i | i
O=C(c1cn[nH]c1)N1CCc2c([nH]c3ccccc23)C1c1c(F)cccc1Cl (configuration not stated) | ? | ? | i | ? | i | -52.5
CCOC(=O)c1ccc(NC(=O)CC2COc3ccccc3O2)cc1 (configuration not stated) | i | 1µM | i | i | i | i
Cc1ccc2oc(-c3ccccc3)c(C(=O)O)c(=O)c2c1 | ? | 23.1µM | i | i | ? | i
CCCCn1c(SCc2ccccc2C#N)nc2c(sc3ccccc32)c1=O | i | ? | nt | nt | nt | nt
COc1ccc(C=CC(=O)c2c(OC)cc(OC)c(OC)c2O)cc1 | ? | ? | i | i | ? | -62.7
CCOc1ccc(N(CC(=O)NC2CCCCC2)C(=O)Cn2nnc(-c3ccc(C)o3)n2)cc1 | ? | ? | i | i | i | i
COc1ccc(C(=O)/C=C/c2ccc(O)cc2)cc1 | i | ? | ? | i | i | -57.3
CC(SC(C)C(=O)NN=Cc1cccc(Cl)c1)C(=O)NN=Cc1cccc(Cl)c1 (configuration not stated) | ? | 16µM | i | i | ? | i
O=C(NCCOc1nc(N2CCCCC2)nc(N2CCCCC2)n1)Nc1ccccc1 | ? | 23.1µM | i | i | i | -63.3
O=[N+]([O-])c1ccc(/C=N/Nc2ccnc3cc(Cl)ccc23)o1 | 14.6µM | 16.4µM | i | ? | ? | -94.1
O=C(Nc1ccccc1[N+](=O)[O-])C1(c2ccccc2)CCOCC1 | ? | 16µM | i | i | i | i
Cc1cn(-c2cc(NC(=O)c3ccc(C)c(NC(=O)c4cccc(-c5cn[nH]c(=O)c5)c4)c3)cc(C(F)(F)F)c2)cn1 | ? | ? | i | i | i | -94
Cc1c(C(=O)N2CCCCCC2(C)C(=O)NCC(C)C)oc2ccccc12 (configuration not stated) | ? | 18µM | nt | i | i | i
O=c1[nH]c(=O)n(Cc2ccccc2)c2c1CCC2 | i | ? | i | i | i | i
Cc1ccc(S(=O)(=O)c2nc(-c3ccco3)oc2N2CCC(C)CC2)cc1 | ? | ? | i | i | i | -74
Cc1ccc(CNC(=O)CN2C(=O)CCn3nc(-c4ccccc4)cc32)cc1 | i | i | nt | nt | nt | nt
COc1ccc(OC)c2c(/C=C/c3c(C)[nH]c4ccccc34)ccnc12 | 10µM | 11.2µM | nt | nt | nt | nt
C=CCn1c(=N)n(CC(=O)c2ccc(OC)cc2)c2ccccc21 | ? | ? | i | i | i | nt
OCCN1CCN(c2ncnc3c2ncn3[C@H]2CN(Cc3cccc(C(F)(F)F)c3)C[C@@H](CO)O2)CC1 | ? | ? | nt | i | i | i
O=C(c1cccc(F)c1)N1CCN(c2cccc(C(F)(F)F)c2)CC1 | ? | ? | i | i | i | i
SMILES | DT40 TDP1 CPT | DT40 TDP1 no CPT | uPA surface inh | HT1080NT lethal | HT1080 IDH1KD tx | IL-1B inflam inh
COC(=O)c1ccccc1NC(=O)CCS(=O)(=O)c1nc(-c2ccc3c(c2)OCO3)cc(C(F)(F)F)n1 | 2.91µM | 3.26µM | nt | nt | nt | nt
COCCNc1nc(-c2ccccc2F)c2sc(-c3ccccc3)cc2n1 | 18µM | ? | nt | ? | ? | ?
C=CCN1C(c2cccc(C(F)(F)F)c2)=CS/C1=C(/C#N)c1nnc(N2CCOCC2)n1-c1ccccc1 | 12µM | 12µM | i | i | i | i
Cc1ccccc1C(OCC(O)CN1CCN(CCO)CC1)c1ccccc1 (configuration not stated) | i | i | i | i | i | ?
O=C(CCCN1C(=O)/C(=C/c2cccs2)SC1=S)Nc1ccc(C(=O)O)cc1 | i | i | i | i | i | i
O=C(CCc1ccccc1)NNC(=O)c1ccncc1 | i | i | i | i | i | i
Cc1onc(-c2ccccc2)c1C(=O)NCCSCc1ccco1 | i | ? | i | i | i | i
CC(CC(=O)NC(C)c1ccc2c(c1)OCCO2)c1ccccc1 (configuration not stated) | i | i | i | i | i | i
CCOCCCn1c(SCC(=O)Nc2ccc(C(N)=O)cc2)nc2ccccc2c1=O | i | ? | i | i | ? | i
CC1(C(=O)NC2CCc3ccccc32)CCN1CCc1ccccc1 (configuration not stated) | 16.4µM | 18.4µM | nt | i | i | i
CC(Oc1ccccc1)C(=O)N1CCN(Cc2cc(=O)n3nc(-c4ccccc4Cl)sc3n2)CC1 (configuration not stated) | i | ? | nt | nt | nt | nt
Cc1cccc(CSc2nc(=O)c3c(n2C)NC(=O)CC3c2cc(F)cc(F)c2)c1 (configuration not stated) | 9.2µM | 6.5µM | nt | nt | nt | nt
Nc1nc(C(=O)N2CCOCC2)nn1S(=O)(=O)c1ccc(Cl)cc1 | ? | ? | i | i | i | i
COc1ccc(C(NC(C)=O)c2cc(Cl)c3cccnc3c2O)cc1OC (configuration not stated) | 7.3µM | 4.6µM | i | i | i | i
Cc1ccc(NC(=O)Cn2c(=O)n(CCC(=O)NCc3ccccc3Cl)c(=O)c3ccccc32)c(C)c1 | i | i | nt | nt | nt | nt
COc1ccc2c(c1)[C@H]1[C@H](CO2)[C@H](c2ccccc2)[C@]2(C)C(=O)Nc3ccc(Cl)cc3C(=O)N12 | 18.4µM | ? | i | i | i | -53.7
COc1cccc(C(=O)NCC(c2ccc(N(C)C)cc2)N2CCOCC2)c1OC (configuration not stated) | 15µM | 16µM | nt | nt | nt | nt
Cc1cc(=O)[nH]c2nnc(SCC(N)=O)n12 | i | i | nt | nt | nt | nt
C[C@H]1CN=C(Nc2ccccc2)N1CCCC1CCCC1 | 18.4µM | 16.4µM | ? | i | i | ?
CCCCCCSc1ccc([C@H]2N[C@@](C)(C(=O)OC)[C@H]3C(=O)N(CC)C(=O)[C@@H]23)cc1 | 23µM | 18µM | i | i | i | i
C=C(CCC(=O)c1ccccc1)C(=O)c1ccccc1 | 6.51µM | 2.06µM | i | 25.9µM | ? | -83.4
CCN(c1ccc(C)cc1)S(=O)(=O)c1nnc(NC(=O)c2ccco2)s1 | i | i | i | i | i | i
N#Cc1ccc(C23CC4(C2)[C@H](CN(Cc2cccnc2)[C@@H]4c2ccccc2)C3c2ccccc2)cc1 (some centres not stated) | 9.2µM | 7.3µM | ? | i | ? | i
Cc1ccc(NC(=O)C/C(N)=N/OC(=O)Nc2ccc(C)c(Cl)c2)cc1 | i | i | i | i | i | i
CC(=O)N1CCc2cc(Br)cc(S(=O)(=O)NCCCN(C)Cc3ccccc3)c21 | i | ? | i | i | i | i
COCCN(C(=S)Nc1c(C)cc(C)cc1C)C(C)c1cccs1 (configuration not stated) | ? | 29.1µM | i | i | i | i
